# Test results taken from PMC7862700, “An all-to-all approach to the identification of sequence-specific readers for epigenetic DNA modifications on cytosine”.
# Columns and labels:
# Experiment in all cases: DAPPL (digital affinity profiling via proximity ligation, sequencing); 10 mM Tris-HCl pH 7.5, 50 mM NaCl, 1 mM DTT, 4% glycerol, room temperature, 30 min; GST-TFs on glutathione beads, 16-mer random dsDNA library, 0.1% formaldehyde crosslink after washing; high values mean tight binding
# FLI1 = molecular target: T1, FLI1 (Homo sapiens, UniProt Q01543 1-452); conditions: protein: recombinant; tags: N-terminal GST; dsDNA, one strand shown
# T1 sequence: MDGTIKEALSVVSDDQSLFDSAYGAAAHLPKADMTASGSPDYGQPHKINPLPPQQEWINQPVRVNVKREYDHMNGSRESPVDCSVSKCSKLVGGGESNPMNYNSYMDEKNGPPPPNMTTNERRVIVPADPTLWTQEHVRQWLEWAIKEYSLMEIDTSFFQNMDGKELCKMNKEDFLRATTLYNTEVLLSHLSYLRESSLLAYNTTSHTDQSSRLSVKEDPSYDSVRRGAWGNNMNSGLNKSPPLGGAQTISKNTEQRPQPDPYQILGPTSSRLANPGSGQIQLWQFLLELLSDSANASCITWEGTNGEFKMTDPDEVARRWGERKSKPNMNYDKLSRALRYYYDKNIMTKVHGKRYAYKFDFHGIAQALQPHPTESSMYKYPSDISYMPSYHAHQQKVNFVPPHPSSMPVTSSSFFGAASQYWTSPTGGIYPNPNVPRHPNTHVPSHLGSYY
# Outline: (§1)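 Binding signal is each hexamer's read frequency for a factor divided by its frequency in the tag-only sample. The factors were GST-fused human transcription factors from yeast, captured on glutathione beads, DNA-barcoded and pooled with that sample. Pools were incubated with 200 nmole of a random double-stranded 16-mer DNA library in Tris/NaCl/DTT/glycerol buffer at room temperature for 30 min, then washed, crosslinked with 0.1% formaldehyde, proximity-ligated with BsaI/T4 ligase (1 h, 37 °C), PCR-amplified and sequenced on an Illumina NextSeq500.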
# ELK1 = molecular target: T2, ELK1 (Homo sapiens, UniProt P19419 1-428); conditions: protein: recombinant; tags: N-terminal GST; dsDNA, one strand shown
# T2 sequence: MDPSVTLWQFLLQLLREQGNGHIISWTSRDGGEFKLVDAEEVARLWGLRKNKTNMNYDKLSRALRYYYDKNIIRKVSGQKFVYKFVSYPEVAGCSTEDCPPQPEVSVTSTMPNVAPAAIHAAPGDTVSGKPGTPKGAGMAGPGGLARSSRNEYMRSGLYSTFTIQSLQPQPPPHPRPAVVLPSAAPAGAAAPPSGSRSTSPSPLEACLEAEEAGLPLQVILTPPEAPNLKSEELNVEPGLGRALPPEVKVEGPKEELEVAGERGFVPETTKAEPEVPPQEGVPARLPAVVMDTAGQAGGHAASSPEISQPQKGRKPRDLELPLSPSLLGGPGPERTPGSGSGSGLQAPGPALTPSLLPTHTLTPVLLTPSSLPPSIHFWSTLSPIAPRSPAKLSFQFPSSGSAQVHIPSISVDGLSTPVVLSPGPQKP
# Outline: as §1
# GABPA = molecular target: T3, GABPA (Homo sapiens, UniProt Q06546 1-454); conditions: protein: recombinant; tags: N-terminal GST; dsDNA, one strand shown
# T3 sequence: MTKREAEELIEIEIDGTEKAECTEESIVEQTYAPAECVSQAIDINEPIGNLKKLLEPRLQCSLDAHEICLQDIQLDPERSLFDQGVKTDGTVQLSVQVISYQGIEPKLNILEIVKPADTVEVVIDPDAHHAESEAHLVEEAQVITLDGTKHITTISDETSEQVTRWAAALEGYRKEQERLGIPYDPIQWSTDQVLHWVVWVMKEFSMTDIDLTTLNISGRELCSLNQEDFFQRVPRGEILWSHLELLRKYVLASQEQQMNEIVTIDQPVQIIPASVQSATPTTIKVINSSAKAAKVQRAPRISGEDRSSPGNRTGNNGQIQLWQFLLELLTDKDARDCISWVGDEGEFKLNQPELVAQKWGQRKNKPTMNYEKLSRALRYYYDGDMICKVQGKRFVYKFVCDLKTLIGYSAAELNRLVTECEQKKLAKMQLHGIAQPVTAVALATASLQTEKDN
# Outline: as §1
# ERG = molecular target: T4, ERG (Homo sapiens, UniProt P11308 1-479); conditions: protein: recombinant; tags: N-terminal GST; dsDNA, one strand shown
# T4 sequence: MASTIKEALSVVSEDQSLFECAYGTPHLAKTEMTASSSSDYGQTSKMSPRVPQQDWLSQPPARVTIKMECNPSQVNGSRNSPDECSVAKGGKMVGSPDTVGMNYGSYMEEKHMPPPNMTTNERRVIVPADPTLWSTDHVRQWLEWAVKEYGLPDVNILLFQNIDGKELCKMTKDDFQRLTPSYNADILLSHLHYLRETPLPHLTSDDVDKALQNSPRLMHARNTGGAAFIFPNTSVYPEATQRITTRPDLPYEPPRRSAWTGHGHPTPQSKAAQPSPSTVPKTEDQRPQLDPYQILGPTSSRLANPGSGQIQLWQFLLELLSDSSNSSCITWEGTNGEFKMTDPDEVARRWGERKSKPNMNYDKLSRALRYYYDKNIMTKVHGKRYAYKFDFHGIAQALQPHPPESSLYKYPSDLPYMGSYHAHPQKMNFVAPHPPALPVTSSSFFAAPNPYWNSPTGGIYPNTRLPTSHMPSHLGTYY
# Outline: as §1
# ELF1 = ELF1 (Homo sapiens, UniProt P32519 1-619); conditions: protein: recombinant; tags: N-terminal GST; dsDNA, one strand shown
# ELF1, sequence (P32519 whole entry): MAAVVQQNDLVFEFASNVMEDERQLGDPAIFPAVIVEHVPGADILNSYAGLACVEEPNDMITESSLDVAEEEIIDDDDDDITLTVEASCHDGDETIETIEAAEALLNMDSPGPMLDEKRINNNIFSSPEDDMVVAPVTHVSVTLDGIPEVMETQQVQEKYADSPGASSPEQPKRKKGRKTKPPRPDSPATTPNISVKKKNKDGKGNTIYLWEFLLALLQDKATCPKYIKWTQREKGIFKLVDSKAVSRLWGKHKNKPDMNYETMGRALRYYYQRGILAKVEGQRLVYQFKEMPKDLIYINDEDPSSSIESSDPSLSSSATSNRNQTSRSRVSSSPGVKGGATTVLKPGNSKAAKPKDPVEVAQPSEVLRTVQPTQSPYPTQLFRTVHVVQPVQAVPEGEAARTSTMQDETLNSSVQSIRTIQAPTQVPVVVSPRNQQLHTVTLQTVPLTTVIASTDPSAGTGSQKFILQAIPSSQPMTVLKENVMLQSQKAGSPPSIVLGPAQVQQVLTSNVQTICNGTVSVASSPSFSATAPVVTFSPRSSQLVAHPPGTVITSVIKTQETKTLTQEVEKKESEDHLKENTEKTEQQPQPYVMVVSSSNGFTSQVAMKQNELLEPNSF
# Outline: as §1
# EHF = molecular target: T5, EHF (Homo sapiens, UniProt Q9NZC4 1-300); conditions: protein: recombinant; tags: N-terminal GST; dsDNA, one strand shown
# T5 sequence: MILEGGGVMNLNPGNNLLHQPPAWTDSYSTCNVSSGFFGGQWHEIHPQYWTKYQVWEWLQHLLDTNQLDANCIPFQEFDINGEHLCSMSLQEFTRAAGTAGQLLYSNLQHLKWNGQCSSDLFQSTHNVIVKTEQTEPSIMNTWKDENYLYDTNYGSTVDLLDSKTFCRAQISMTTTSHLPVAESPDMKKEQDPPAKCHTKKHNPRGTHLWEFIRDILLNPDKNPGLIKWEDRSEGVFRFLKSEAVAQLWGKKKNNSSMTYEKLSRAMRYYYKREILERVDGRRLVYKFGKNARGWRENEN
# Outline: as §1
# SPI1 = SPI1 (Homo sapiens, UniProt P17947 1-270); conditions: protein: recombinant; tags: N-terminal GST; dsDNA, one strand shown
# Outline: as §1
# SPIB = SPIB (Homo sapiens, UniProt Q01892 1-262); conditions: protein: recombinant; tags: N-terminal GST; dsDNA, one strand shown
# SPIB, sequence (Q01892 whole entry): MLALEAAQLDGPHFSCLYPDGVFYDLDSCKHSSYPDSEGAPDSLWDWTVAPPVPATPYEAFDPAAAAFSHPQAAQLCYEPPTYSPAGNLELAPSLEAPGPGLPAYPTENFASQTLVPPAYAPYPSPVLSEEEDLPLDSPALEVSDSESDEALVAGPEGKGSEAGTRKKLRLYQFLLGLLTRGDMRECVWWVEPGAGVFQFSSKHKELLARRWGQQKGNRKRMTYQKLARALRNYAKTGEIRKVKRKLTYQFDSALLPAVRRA
# Outline: as §1
# ELK3 = molecular target: T6, ELK3 (Homo sapiens, UniProt P41970 1-407); conditions: protein: recombinant; tags: N-terminal GST; dsDNA, one strand shown
# T6 sequence: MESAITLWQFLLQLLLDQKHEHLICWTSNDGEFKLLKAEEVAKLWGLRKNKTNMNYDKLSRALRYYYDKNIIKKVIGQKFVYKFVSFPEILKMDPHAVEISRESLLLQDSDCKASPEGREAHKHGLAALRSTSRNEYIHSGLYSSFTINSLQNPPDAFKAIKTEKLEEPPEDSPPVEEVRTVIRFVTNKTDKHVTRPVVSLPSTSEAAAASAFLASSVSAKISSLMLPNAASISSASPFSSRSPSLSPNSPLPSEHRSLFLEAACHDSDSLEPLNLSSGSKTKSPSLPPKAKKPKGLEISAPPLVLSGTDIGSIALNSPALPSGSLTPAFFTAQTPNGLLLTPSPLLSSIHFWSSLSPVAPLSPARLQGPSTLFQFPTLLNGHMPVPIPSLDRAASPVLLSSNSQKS
# Outline: as §1
# FEV = molecular target: T7, FEV (Homo sapiens, UniProt Q99581 1-238); conditions: protein: recombinant; tags: N-terminal GST; dsDNA, one strand shown
# T7 sequence: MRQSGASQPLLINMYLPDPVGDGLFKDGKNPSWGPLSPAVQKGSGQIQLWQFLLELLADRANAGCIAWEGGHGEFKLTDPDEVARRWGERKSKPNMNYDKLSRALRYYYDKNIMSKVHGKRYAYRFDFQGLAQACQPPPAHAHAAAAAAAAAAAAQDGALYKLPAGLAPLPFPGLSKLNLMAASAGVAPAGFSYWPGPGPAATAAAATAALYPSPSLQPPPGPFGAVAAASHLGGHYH
# Outline: as §1
# ETV5 = ETV5 (Homo sapiens, UniProt P41161 1-510); conditions: protein: recombinant; tags: N-terminal GST; dsDNA, one strand shown
# ETV5, sequence (P41161 whole entry): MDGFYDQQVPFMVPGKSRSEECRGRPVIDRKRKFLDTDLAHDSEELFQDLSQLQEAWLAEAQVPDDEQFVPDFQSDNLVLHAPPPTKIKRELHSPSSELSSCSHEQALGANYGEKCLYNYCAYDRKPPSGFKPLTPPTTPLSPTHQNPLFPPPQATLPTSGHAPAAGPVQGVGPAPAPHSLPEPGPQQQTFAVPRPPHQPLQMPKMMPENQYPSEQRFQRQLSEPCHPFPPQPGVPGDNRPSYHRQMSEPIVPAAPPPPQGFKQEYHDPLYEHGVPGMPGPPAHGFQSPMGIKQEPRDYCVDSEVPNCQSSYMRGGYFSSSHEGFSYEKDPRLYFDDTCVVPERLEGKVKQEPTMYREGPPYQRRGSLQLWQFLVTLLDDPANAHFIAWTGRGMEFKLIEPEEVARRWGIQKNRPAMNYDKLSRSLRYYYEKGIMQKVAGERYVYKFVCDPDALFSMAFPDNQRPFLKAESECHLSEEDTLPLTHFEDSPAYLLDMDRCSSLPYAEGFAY
# Outline: as §1
# HSF1 = HSF1 (Homo sapiens, UniProt Q00613 1-529); conditions: protein: recombinant; tags: N-terminal GST; chain copies: 3; dsDNA, one strand shown
# HSF1, sequence (Q00613 whole entry): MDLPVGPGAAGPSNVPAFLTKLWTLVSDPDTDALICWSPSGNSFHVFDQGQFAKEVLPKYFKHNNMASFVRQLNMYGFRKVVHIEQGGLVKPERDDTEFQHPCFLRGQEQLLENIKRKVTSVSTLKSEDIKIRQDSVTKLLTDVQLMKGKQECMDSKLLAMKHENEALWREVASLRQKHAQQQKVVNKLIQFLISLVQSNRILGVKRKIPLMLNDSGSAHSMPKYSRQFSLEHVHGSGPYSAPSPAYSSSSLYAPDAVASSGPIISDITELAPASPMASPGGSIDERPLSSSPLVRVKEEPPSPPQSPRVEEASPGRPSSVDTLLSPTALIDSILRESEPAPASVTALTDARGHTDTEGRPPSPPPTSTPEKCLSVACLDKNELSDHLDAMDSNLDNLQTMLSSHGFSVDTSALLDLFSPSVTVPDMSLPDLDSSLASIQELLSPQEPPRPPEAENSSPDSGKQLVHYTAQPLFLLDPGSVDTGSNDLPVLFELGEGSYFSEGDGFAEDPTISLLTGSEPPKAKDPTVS
# Outline: as §1
# SPIC = molecular target: T8, SPIC (Homo sapiens, UniProt Q8N5J4 1-248); conditions: protein: recombinant; tags: N-terminal GST; dsDNA, one strand shown
# T8 sequence: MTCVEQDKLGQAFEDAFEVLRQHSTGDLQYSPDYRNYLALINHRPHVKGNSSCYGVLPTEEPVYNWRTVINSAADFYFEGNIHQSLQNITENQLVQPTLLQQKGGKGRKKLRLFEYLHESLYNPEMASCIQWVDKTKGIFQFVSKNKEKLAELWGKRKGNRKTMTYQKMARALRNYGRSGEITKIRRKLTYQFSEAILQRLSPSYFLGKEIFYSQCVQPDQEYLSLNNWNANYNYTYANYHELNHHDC
# Outline: as §1
# ELF4 = ELF4 (Homo sapiens, UniProt Q99607 1-663); conditions: protein: recombinant; tags: N-terminal GST; dsDNA, one strand shown
# ELF4, sequence (Q99607 whole entry): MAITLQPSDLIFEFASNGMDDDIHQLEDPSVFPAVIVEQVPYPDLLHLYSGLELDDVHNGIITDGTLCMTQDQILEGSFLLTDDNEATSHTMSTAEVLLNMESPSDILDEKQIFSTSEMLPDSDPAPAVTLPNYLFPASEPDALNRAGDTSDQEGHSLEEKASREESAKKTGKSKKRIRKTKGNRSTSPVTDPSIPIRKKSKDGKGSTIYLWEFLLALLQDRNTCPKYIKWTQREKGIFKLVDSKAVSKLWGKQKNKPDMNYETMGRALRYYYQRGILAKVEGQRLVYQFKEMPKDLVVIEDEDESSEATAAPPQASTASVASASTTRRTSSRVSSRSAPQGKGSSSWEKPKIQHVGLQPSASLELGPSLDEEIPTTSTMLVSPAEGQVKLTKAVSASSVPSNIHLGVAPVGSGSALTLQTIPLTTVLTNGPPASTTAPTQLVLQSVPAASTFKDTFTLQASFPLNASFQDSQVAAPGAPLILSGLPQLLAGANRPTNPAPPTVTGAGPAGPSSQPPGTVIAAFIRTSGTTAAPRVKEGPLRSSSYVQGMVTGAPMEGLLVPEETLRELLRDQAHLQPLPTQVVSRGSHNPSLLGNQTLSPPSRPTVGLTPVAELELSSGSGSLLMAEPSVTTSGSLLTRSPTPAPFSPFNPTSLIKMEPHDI
# Outline: as §1
# ELK4 = molecular target: T9, ELK4 (Homo sapiens, UniProt P28324-2 1-405); conditions: protein: recombinant; tags: N-terminal GST; dsDNA, one strand shown
# T9 sequence: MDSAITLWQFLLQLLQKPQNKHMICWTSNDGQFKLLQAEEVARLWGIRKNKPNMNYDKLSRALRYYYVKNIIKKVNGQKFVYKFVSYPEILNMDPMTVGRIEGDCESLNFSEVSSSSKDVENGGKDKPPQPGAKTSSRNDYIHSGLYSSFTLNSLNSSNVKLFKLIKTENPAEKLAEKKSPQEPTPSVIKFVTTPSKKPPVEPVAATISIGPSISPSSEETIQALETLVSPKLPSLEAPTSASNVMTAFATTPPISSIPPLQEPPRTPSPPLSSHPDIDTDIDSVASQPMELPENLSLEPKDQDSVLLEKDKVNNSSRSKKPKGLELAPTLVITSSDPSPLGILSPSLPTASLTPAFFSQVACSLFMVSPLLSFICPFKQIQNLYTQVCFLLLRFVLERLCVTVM
# Outline: as §1
# ETV2 = molecular target: T10, ETV2 (Homo sapiens, UniProt O00321 1-342); conditions: protein: recombinant; tags: N-terminal GST; dsDNA, one strand shown
# T10 sequence: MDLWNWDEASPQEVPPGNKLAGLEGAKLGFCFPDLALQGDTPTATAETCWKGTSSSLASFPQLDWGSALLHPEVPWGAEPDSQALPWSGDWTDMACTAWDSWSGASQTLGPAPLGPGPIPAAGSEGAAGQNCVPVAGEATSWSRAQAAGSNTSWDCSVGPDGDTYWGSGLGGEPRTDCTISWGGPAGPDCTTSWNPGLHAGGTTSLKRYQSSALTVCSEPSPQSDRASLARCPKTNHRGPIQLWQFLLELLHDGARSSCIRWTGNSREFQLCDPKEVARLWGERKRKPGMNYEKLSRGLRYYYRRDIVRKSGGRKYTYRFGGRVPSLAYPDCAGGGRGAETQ
# Outline: as §1
# ELF3 = molecular target: T11, ELF3 (Homo sapiens, UniProt P78545 1-371); conditions: protein: recombinant; tags: N-terminal GST; dsDNA, one strand shown
# T11 sequence: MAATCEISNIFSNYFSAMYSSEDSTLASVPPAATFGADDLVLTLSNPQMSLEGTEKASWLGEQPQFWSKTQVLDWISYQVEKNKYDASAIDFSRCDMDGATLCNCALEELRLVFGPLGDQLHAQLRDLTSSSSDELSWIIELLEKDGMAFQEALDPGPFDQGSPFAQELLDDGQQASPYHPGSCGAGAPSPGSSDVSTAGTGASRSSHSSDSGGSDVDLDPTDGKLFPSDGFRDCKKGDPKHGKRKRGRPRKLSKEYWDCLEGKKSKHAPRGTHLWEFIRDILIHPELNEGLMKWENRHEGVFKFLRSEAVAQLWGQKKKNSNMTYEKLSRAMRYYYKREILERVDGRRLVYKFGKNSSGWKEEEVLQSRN
# Outline: as §1
# CRX = CRX (Homo sapiens, UniProt O43186 1-299); conditions: protein: recombinant; tags: N-terminal GST; dsDNA, one strand shown
# CRX, sequence (O43186 whole entry): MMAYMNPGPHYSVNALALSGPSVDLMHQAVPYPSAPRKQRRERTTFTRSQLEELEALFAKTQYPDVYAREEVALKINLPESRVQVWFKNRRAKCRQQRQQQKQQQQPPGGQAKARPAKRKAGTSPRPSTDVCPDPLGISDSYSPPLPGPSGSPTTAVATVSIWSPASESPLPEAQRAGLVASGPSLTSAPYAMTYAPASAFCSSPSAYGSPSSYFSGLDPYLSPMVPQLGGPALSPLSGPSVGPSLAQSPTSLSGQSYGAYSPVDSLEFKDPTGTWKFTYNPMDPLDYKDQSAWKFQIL
# Outline: as §1
# ETV1 = ETV1 (Homo sapiens, UniProt P50549 1-477); conditions: protein: recombinant; tags: N-terminal GST; dsDNA, one strand shown
# ETV1, sequence (P50549 whole entry): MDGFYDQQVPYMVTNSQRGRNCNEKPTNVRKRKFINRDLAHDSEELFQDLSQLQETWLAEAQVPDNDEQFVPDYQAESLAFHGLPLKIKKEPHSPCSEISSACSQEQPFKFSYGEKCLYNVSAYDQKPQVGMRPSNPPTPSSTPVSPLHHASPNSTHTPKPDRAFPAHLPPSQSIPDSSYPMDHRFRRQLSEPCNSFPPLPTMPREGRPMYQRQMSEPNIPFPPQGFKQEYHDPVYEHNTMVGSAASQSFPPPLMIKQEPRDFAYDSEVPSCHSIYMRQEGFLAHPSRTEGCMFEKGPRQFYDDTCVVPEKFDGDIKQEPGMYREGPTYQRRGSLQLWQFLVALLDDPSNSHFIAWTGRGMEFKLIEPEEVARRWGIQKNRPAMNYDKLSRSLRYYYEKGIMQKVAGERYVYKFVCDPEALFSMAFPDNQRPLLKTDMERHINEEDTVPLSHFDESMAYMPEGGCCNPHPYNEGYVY
# Outline: as §1
sequence,measurement,setting,value
TGCATT,binding signal,FLI1,"1.34 fold enrichment (6-mer frequency, TF over GST control)"
same,binding signal,ELK1,"1.34 fold enrichment (6-mer frequency, TF over GST control)"
same,binding signal,GABPA,"1.37 fold enrichment (6-mer frequency, TF over GST control)"
same,binding signal,ERG,"1.24 fold enrichment (6-mer frequency, TF over GST control)"
same,binding signal,ELF1,"1.33 fold enrichment (6-mer frequency, TF over GST control)"
same,binding signal,EHF,"1.3 fold enrichment (6-mer frequency, TF over GST control)"
same,binding signal,SPI1,"1.31 fold enrichment (6-mer frequency, TF over GST control)"
same,binding signal,SPIB,"1.34 fold enrichment (6-mer frequency, TF over GST control)"
same,binding signal,ELK3,"1.35 fold enrichment (6-mer frequency, TF over GST control)"
same,binding signal,FEV,"1.38 fold enrichment (6-mer frequency, TF over GST control)"
same,binding signal,ETV5,"1.3 fold enrichment (6-mer frequency, TF over GST control)"
same,binding signal,HSF1,"1.24 fold enrichment (6-mer frequency, TF over GST control)"
same,binding signal,SPIC,"1.44 fold enrichment (6-mer frequency, TF over GST control)"
same,binding signal,ELF4,"1.36 fold enrichment (6-mer frequency, TF over GST control)"
same,binding signal,ELK4,"1.38 fold enrichment (6-mer frequency, TF over GST control)"
same,binding signal,ETV2,"1.39 fold enrichment (6-mer frequency, TF over GST control)"
same,binding signal,ELF3,"1.49 fold enrichment (6-mer frequency, TF over GST control)"
same,binding signal,CRX,"1.32 fold enrichment (6-mer frequency, TF over GST control)"
same,binding signal,ETV1,"1.32 fold enrichment (6-mer frequency, TF over GST control)"
